According to PubChem BioAssay AID1159580 (chemical genetic matrix, 2015):
Where “and” joins values, the source holds several entries; their conditions need not be identical. Equal entries are not always repeated. Among all 5,500 compounds or so, about 2,000 (36%) were called active. Inconclusive results (about 18%) are left out. Cut-off read from the data, not from the text of the source: active = normalized growth mostly below about 0.91 (no sharp cut-off); inconclusive = no clear call, values can overlap the other calls; inactive = mostly above about 0.92. The list shows a part of the results.

Assay: chemical genetic growth profiling, strain panel (AID 1159580);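 note: tested at 20 µM; growth read once vehicle control cultures reached saturation at 30 °C; 1 = growth at the plate median or of vehicle wells; lower values mean less growth of the strain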
Details: S. cerevisiae deletion strains, growth OD

Measured: normalized growth

CN(C)CCCN1c2ccccc2Sc2ccc(Cl)cc21
0.739 (active) and 0.979 (inactive): locus YJL095W, strain BCK1, stronger effect = lower value
active: locus YAL021C, strain ccr4, stronger effect = lower value 0.0773 | locus YAL026C, strain drs2, stronger effect = lower value 0.0621 | locus YAL030W, strain snc1, stronger effect = lower value 0.0722 | locus YBL061C, strain skt5, stronger effect = lower value 0.0759 | locus YBR009C, strain hhf1, stronger effect = lower value 0.0662 | locus YBR021W, strain FUR4, stronger effect = lower value 0.612 | locus YBR023C, strain chs3, stronger effect = lower value 0.0864 | locus YBR171W, strain sec66, stronger effect = lower value 0.351 | locus YBR231C, strain swc5, stronger effect = lower value 0.0709 | locus YBR279W, strain paf1, stronger effect = lower value 0.165 | locus YCL011C, strain gbp2, stronger effect = lower value 0.068 | locus YCL016C, strain dcc1, stronger effect = lower value 0.165 | locus YCL069W, strain vba3, stronger effect = lower value 0.131 | locus YCR088W, strain abp1, stronger effect = lower value 0.0794 | locus YDL035C, strain GPR1, stronger effect = lower value 0.853 | locus YDL040C, strain nat1, stronger effect = lower value 0.14 | locus YDR001C, strain nth1, stronger effect = lower value 0.119 | locus YDR069C, strain doa4, stronger effect = lower value 0.0779 | locus YDR159W, strain sac3, stronger effect = lower value 0.274 | locus YDR162C, strain NBP2, stronger effect = lower value 0.599 | locus YDR195W, strain ref2 0.155 | locus YDR297W, strain sur2, stronger effect = lower value 0.0894 | locus YDR334W, strain swr1, stronger effect = lower value 0.0746 | locus YDR335W, strain msn5, stronger effect = lower value 0.158 | locus YDR392W, strain spt3, stronger effect = lower value 0.351 | locus YEL003W, strain gim4, stronger effect = lower value 0.0681 | locus YEL037C, strain rad23, stronger effect = lower value 0.0964 | locus YEL061C, strain CIN8 (second series), stronger effect = lower value 0.4 | locus YER015W, strain faa2, stronger effect = lower value 0.111 | locus YER016W, strain bim1, stronger effect = lower value 0.102 | locus YFR010W, strain ubp6, stronger effect = lower value 0.111 | locus YGL167C, strain pmr1, stronger effect = lower value 0.562 | locus YGL173C, strain kem1, stronger effect = lower value 0.501 | locus YGL227W, strain vid30, stronger effect = lower value 0.103 | locus YGL253W, strain hxk2, stronger effect = lower value 0.0994 | locus YHR013C, strain ard1, stronger effect = lower value 0.513 | locus YHR027C, strain rpn1, stronger effect = lower value 0.082 | locus YHR142W, strain chs7, stronger effect = lower value 0.116 | locus YJL092W, strain hpr5, stronger effect = lower value 0.0961 | locus YJL095W, strain BCK1 (second series), stronger effect = lower value 0.0651 | locus YJL115W, strain asf1, stronger effect = lower value 0.183 | locus YJL129C, strain trk1, stronger effect = lower value 0.159 | locus YJL154C, strain vps35, stronger effect = lower value 0.0684 | locus YJL164C, strain tpk1, stronger effect = lower value 0.0728 | locus YJL166W, strain qcr8, stronger effect = lower value 0.0785 | locus YKL160W, strain elf1, stronger effect = lower value 0.229 | locus YKR026C, strain gcn3, stronger effect = lower value 0.151 | locus YKR091W, strain srl3, stronger effect = lower value 0.0828 | locus YLL001W, strain dnm1, stronger effect = lower value 0.11 | locus YLL026W, stronger effect = lower value 0.0697 | locus YLL041C, strain sdh2, stronger effect = lower value 0.0922 | locus YLR027C, strain aat2, stronger effect = lower value 0.0702 | locus YLR039C, strain RIC1, stronger effect = lower value 1.67 [resistant] | locus YLR221C, strain rsa3, stronger effect = lower value 0.11 | locus YLR258W, strain gsy2, stronger effect = lower value 0.0787 | locus YLR262C, strain YPT6 (second series), stronger effect = lower value 0.165 | locus YLR262C, strain YPT6, stronger effect = lower value 1.54 [resistant] | locus YLR320W, strain mms22, stronger effect = lower value 0.181 | locus YLR342W, strain FKS1 (second series), stronger effect = lower value 0.746 | locus YLR342W, strain FKS1, stronger effect = lower value 0.0779 | locus YLR357W, strain rsc2, stronger effect = lower value 0.18 | locus YLR370C, strain arc18, stronger effect = lower value 0.067 | locus YLR384C, strain iki3, stronger effect = lower value 0.102 | locus YLR418C, strain cdc73, stronger effect = lower value 0.804 | locus YML120C, strain ndi1, stronger effect = lower value 0.082 | locus YMR058W, strain fet3, stronger effect = lower value 0.0939 | locus YMR125W, strain sto1, stronger effect = lower value 0.0861 | locus YMR129W, stronger effect = lower value 0.0771 | locus YMR205C, strain PFK2, stronger effect = lower value 0.719 | locus YMR231W, strain pep5, stronger effect = lower value 0.0725 | locus YNL071W, strain lat1, stronger effect = lower value 0.218 | locus YNL153C, strain GIM3, stronger effect = lower value 0.86 and 0.732 | locus YNL209W, strain ssb2, stronger effect = lower value 0.101 | locus YNL248C, strain rpa49, stronger effect = lower value 0.461 | locus YNR049C, strain mso1, stronger effect = lower value 0.0933 | locus YOR001W, strain rrp6, stronger effect = lower value 0.143 | locus YOR070C, strain gyp1, stronger effect = lower value 0.0696 | locus YOR080W, strain dia2, stronger effect = lower value 0.18 | locus YOR083W, strain WHI5, stronger effect = lower value 0.0877 | locus YOR106W, strain vam3, stronger effect = lower value 0.0702 | locus YOR265W, strain rbl2, stronger effect = lower value 0.0766 | locus YOR270C, strain vph1, stronger effect = lower value 0.331 | locus YOR290C, strain snf2, stronger effect = lower value 0.122 | locus YPL051W, strain arl3, stronger effect = lower value 0.229 | locus YPL078C, strain atp4, stronger effect = lower value 0.586 | locus YPL106C, strain sse1, stronger effect = lower value 0.109 | locus YPL240C, strain hsp82, stronger effect = lower value 0.0839
inactive: locus YAL040C, strain CLN3, stronger effect = lower value 0.992 | locus YBR229C, strain ROT2, stronger effect = lower value 1.01 | locus YCL029C, strain bik1, stronger effect = lower value 1.03 | locus YDL005C, strain med2, stronger effect = lower value 1.01 | locus YDL074C, strain BRE1, stronger effect = lower value 0.87 | locus YDL101C, strain DUN1, stronger effect = lower value 0.992 | locus YDL185W, strain tfp1, stronger effect = lower value 1.01 | locus YDL192W, strain arf1, stronger effect = lower value 1.01 | locus YDR101C, strain arx1, stronger effect = lower value 0.98 | locus YDR137W, strain rgp1, stronger effect = lower value 0.903 | locus YDR318W, strain mcm21, stronger effect = lower value 0.999 | locus YDR363W, strain ESC2, stronger effect = lower value 0.953 | locus YDR388W, stronger effect = lower value 0.98 | locus YDR502C, strain sam2, stronger effect = lower value 0.974 | locus YEL061C, strain CIN8, stronger effect = lower value 0.983 | locus YER002W, strain NOP16, stronger effect = lower value 0.972 | locus YER110C, stronger effect = lower value 1.04 | locus YER111C, strain swi4, stronger effect = lower value 0.977 | locus YER155C, strain BEM2 (second series), stronger effect = lower value 1.12 | locus YER155C, strain BEM2, stronger effect = lower value 1.02 | locus YER167W, strain BCK2, stronger effect = lower value 1.01 | locus YGL078C, strain dbp3, stronger effect = lower value 1.01 | locus YGL086W, strain mad1, stronger effect = lower value 0.936 | locus YGL240W, strain doc1, stronger effect = lower value 0.92 | locus YGL248W, strain PDE1, stronger effect = lower value 0.994 | locus YGR078C, strain PAC10, stronger effect = lower value 0.889 and 0.997 | locus YGR135W, strain pre9, stronger effect = lower value 0.913 | locus YGR252W, strain gcn5, stronger effect = lower value 0.78 | locus YHR030C, strain SLT2, stronger effect = lower value 0.948 and 0.983 | locus YHR079C, strain IRE1 (second series), stronger effect = lower value 1.01 | locus YHR079C, strain IRE1, stronger effect = lower value 0.984 | locus YHR094C, strain hxt1, stronger effect = lower value 1 | locus YHR129C, strain ARP1, stronger effect = lower value 1 | locus YHR200W, strain rpn10, stronger effect = lower value 1.01 | locus YIL066C, strain RNR3, stronger effect = lower value 0.936 | locus YIL073C, strain SPO22, stronger effect = lower value 0.979 | locus YIL125W, strain kgd1, stronger effect = lower value 1 | locus YIR030C, strain dcg1, stronger effect = lower value 1.02 | locus YJL134W, strain LCB3, stronger effect = lower value 0.998 | locus YJL168C, strain set2, stronger effect = lower value 1.01 | locus YJL187C, strain SWE1 (second series), stronger effect = lower value 0.949 | locus YJR043C, strain POL32, stronger effect = lower value 1.02 | locus YJR066W, strain TOR1, stronger effect = lower value 0.974 | locus YJR075W, strain HOC1, stronger effect = lower value 0.933 | locus YKL009W, strain mrt4, stronger effect = lower value 1.02 | locus YKL068W, stronger effect = lower value 1.01 | locus YKL085W, strain MDH1 (second series), stronger effect = lower value 0.975 | locus YKL085W, strain MDH1, stronger effect = lower value 0.975 | locus YKL190W, strain CNB1, stronger effect = lower value 0.949 | locus YKR001C, strain vps1, stronger effect = lower value 0.919 | locus YLR058C, strain SHM2, stronger effect = lower value 0.986 | locus YLR102C, strain apc9, stronger effect = lower value 1 | locus YLR113W, strain HOG1, stronger effect = lower value 0.982 | locus YLR268W, strain sec22, stronger effect = lower value 1.01 | locus YLR330W, strain CHS5, stronger effect = lower value 1 | locus YLR371W, strain rom2, stronger effect = lower value 1.01 | locus YML016C, strain PPZ1, stronger effect = lower value 1 | locus YML032C, strain rad52, stronger effect = lower value 0.964 | locus YML124C, strain tub3, stronger effect = lower value 1.01 | locus YMR078C, strain ctf18, stronger effect = lower value 1.01 | locus YMR223W, strain ubp8, stronger effect = lower value 0.958 | locus YMR263W, strain SAP30, stronger effect = lower value 0.955 | locus YMR307W, strain GAS1, stronger effect = lower value 1.02 | locus YNL067W, strain RPL9B, stronger effect = lower value 0.993 | locus YNL175C, strain NOP13, stronger effect = lower value 0.967 | locus YNL183C, strain NPR1, stronger effect = lower value 0.917 | locus YNL197C, strain WHI3, stronger effect = lower value 0.98 | locus YNL224C, strain SQS1, stronger effect = lower value 0.984 | locus YNL233W, strain BNI4, stronger effect = lower value 0.937 | locus YNL250W, strain rad50, stronger effect = lower value 1.02 | locus YNL271C, strain bni1, stronger effect = lower value 1.01 | locus YNL298W, strain CLA4, stronger effect = lower value 1.02 | locus YNL307C, strain MCK1, stronger effect = lower value 1.01 | locus YNL322C, strain KRE1 (second series), stronger effect = lower value 1.07 | locus YNL322C, strain KRE1, stronger effect = lower value 0.974 | locus YNR052C, strain pop2, stronger effect = lower value 0.94 | locus YOL006C, strain TOP1, stronger effect = lower value 0.733 | locus YOL012C, strain htz1 0.856 | locus YOL147C, strain pex11, stronger effect = lower value 1.02 | locus YOR061W, strain CKA2, stronger effect = lower value 0.948 | locus YOR069W, strain VPS5, stronger effect = lower value 1 | locus YOR083W, strain WHI5 (second series), stronger effect = lower value 0.935 | locus YOR136W, strain idh2, stronger effect = lower value 1.03 | locus YOR144C, strain elg1, stronger effect = lower value 1.01 | locus YOR184W, strain ser1, stronger effect = lower value 1.04 | locus YOR231W, strain MKK1, stronger effect = lower value 0.986 | locus YOR316C, strain cot1, stronger effect = lower value 1 | locus YPL241C, strain CIN2, stronger effect = lower value 0.988 and 0.985 | locus YPL256C, strain CLN2, stronger effect = lower value 0.97 | locus YPR119W, strain clb2, stronger effect = lower value 1.01 | locus YPR141C, strain kar3, stronger effect = lower value 1.02 | locus YPR163C, strain tif3, stronger effect = lower value 0.988 | locus YPR167C, strain met16, stronger effect = lower value 1.02 | strain wtn01, stronger effect = lower value 0.969
